Laboratory results published in PubChem BioAssay (NCI).
The panel holds about 83,000 compounds, 20% with a hit somewhere; the sample as a whole holds those more often.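 Note: values are percent growth. 100 is the growth of untreated cells, values between 100 and 0 indicate rising inhibition; between -100 and 0 indicates cell death.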 A number with no mark means an inactive call. Calls of active or inactive are those of the source. The calls were made as follows: active = growth percent below 10; inactive = the rest.

test system: T-47D breast; assay: NCI-60 one-dose screen, 48 h (100 = growth as untreated, 0 = no growth, -100 = all killed); settings: 10 µM unless noted

| SMILES | growth |
| --- | --- |
| O=C(Nc1ccc(C(=O)Nc2ccc(C3=NCCCN3)cc2)cc1)Nc1ccc(C2=NCCCN2)cc1 | 45.2% |
| CC(C)C1CCC(C)C(C2(C#N)C(N)=NC(N)=C2C#N)C1=O (stereo not drawn) | 83.6% |
| O=C(/C=C/c1ccc2c(c1)OCO2)c1c(O)c2ccccc2oc1=O | 89% |
| CCNC(=O)C#Cc1ccc2c(C(=Nc3ccc(CN(C)C)cc3)c3ccccc3)c(O)[nH]c2c1 | 62.3% |
| CNS(=O)(=O)Nc1nccc(Cc2c(C)c3ccc(Oc4ncccn4)cc3oc2=O)c1F | 60.1% |
| C[C@@H](NC(=O)c1ncnc(N)c1Cl)c1ncc(C(=O)Nc2cc(C(F)(F)F)c(Cl)cn2)s1 | 92.2% |
| COc1ccc(Nc2ncccc2NC(=O)c2cn(Cc3cccc(Oc4ccccc4)c3)nn2)cc1 | 79.1% |
| COc1ccc(OC)c(NC2=C(SCCc3ccccc3)C(=O)c3ccccc3C2=O)c1 | 70.6% |
| O=C(O)c1ccc2c(c1)nc(Nc1cccc(Cl)c1)c1ccncc12 | -22.1% (active) |
| Cc1nc(Nc2n[nH]c3c2CN(C(=O)N[C@H](CN(C)C)c2ccccc2)C3(C)C)c2sccc2n1 | -25.2% (active) |
| NC1(C(=O)N[C@@H](CCO)c2ccc(Cl)cc2)CCN(c2ncnc3[nH]ccc23)CC1 | 11.7% |
| COC[C@@H](C)n1c(C2CCOCC2)nc2c1C1C=C(OC)C(c3c(C)noc3C)=CC1N=C2 (stereo partly drawn) | 44.6% |
| N#CC1(C#N)C(c2cccs2)NC(c2cccs2)C1(C#N)C#N (stereo not drawn) | 91% |
